Assay in all cases: NCI-60 one-dose screen, 48 h (100 = growth as untreated, 0 = no growth, -100 = all killed)
Holding throughout (details): 10 µM unless noted

The test system of assay [1] is NCI-H23 lung.
In assay [2] the test system is NCI-H226 lung.
Assay [3] concerns NCI-H322M lung.
Assay [4] relates to HOP-62 NSCLC.
The subject of assay [5] is NCI-H460 lung.
The subject of assay [6] is HOP-92 NSCLC.
Assay [7] relates to NCI-H522 lung.
Assay [8] relates to 786-0 renal.
Assay [9] has as its system COLO 205 colon.
Assay [10] relates to A549/ATCC NSCLC.

Compounds without any hit were thinned out: in the full panel of roughly 83,000, 20% have a hit.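 Step 1: grow cells in 96-well plates. Step 2: add test compound at a single concentration. Step 3: incubate 48 h. Step 4: record percent growth.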 Unmarked numbers belong to inactive results. Activity calls are given as the source filed them. How the source made its calls: active means growth percent below 10; inactive means the rest.

Take `Cc1cc(N2CCN(CC(=O)Nc3ccc4c(ccn4C)c3)CC2)nc(N2CCCCCC2)n1`: the growth in assay [1] was 99.9%; in assay [2], 97.9%; in assay [3] it was 92.9%; in assay [4] it was 80.2%; in [5] it was 101%; in assay [6], 60.5%. For the same compound, the growth in assay [7] was 73.3%; in assay [8], 93.8%; in [9], 81.1%.
For the compound `N#Cc1c(-c2ccccc2)cc(-c2ccccc2)n(CCCC(=O)Nc2ccccc2N)c1=O`, the growth in [1] was 73.5%; in assay [2], 73.9%; in assay [3] it was 102%; in assay [4] it was 64.7%; in assay [5], 33.5%; in assay [6], 62.1%. Further, the growth in assay [7] was 32.4%; in assay [8], 63.9%; in [9] it was 92.3%.
With `COCCOc1cc2ncnc(N3CCN(c4ncc(S(=O)(=O)N5CCCCC5)cn4)CC3)c2cc1OCCOC`, the growth in [1] is 91.5%; in assay [2], 97.2%; in assay [3] it was 96.5%; in assay [4], 118%; in assay [5], 103%; in assay [6], 89.5%. Also, the growth is 84.4% in assay [7], 102% in [10], 108% in [8] and 121% in assay [9].
For the compound `O=C(Nc1nc2ccc(C(=O)N3CCN(/C=C/c4ccccc4)CC3)cc2s1)c1ccc(NCCc2ccccc2)c([N+](=O)[O-])c1`, the growth in [1] was 51%; in assay [2], 62.1%; in assay [3], 82.8%; in assay [4] it was 58.4%; in [5] it was 16.5%; in [6] it was 51.8%. Besides, the growth in assay [7] was 48.3%; in assay [8] it was 69.7%; in assay [9] it was 18.5%.
Take `C#COc1cccc(Nc2c(C#N)cnc3ncc(NC(=O)CCl)cc23)c1`: the growth was 59.6% [6.25 µM] in assay [1]; 57.2% [6.25 µM] in [2]; 53.1% [6.25 µM] in [3]; 32.8% [6.25 µM] in assay [4]; 11.8% [6.25 µM] in [5]; 54.5% [6.25 µM] in assay [6]. The growth in [7] was -69.4% [6.25 µM] (active); in assay [10], 31.2% [6.25 µM]; in [8], -23.4% [6.25 µM] (active); in assay [9], 17.5% [6.25 µM].
For the compound `O=C1c2c(c3c4ccccc4[nH]c3c3ccc4ccccc4c23)C(=O)N1CCN1CCOCC1`, the growth in assay [1] is 32.6%; in [2], 61.4%; in assay [3] it was 51.8%; in [4], 45.8%; in [5], 2.17% (active); in [6], 66.1%. The growth in assay [7] is 29.1%; in [8], 52.5%; in [9] it was 55.5%.
As for `CC1CCc2c(C(=O)Nc3ncc(Cc4cccc([N+](=O)[O-])c4)s3)csc2C1` (stereo unspecified), the growth in assay [1] was 36.6%; in assay [2], 54.1%; in assay [3], 33.1%; in assay [4], 26.8%; in assay [5], 11.2%; in assay [6], 58.9%. Also, the growth was 2.96% (active) in assay [7], 34.4% in assay [10], 30.1% in assay [8] and 10.8% in [9].
In the case of `COc1ccc(-c2cc(-c3cccnc3)nc3sc4c(=O)[nH]c(-c5ccc(Cl)cc5)nc4c23)cc1OC`, the growth was 98.8% in assay [1]; 79.1% in [2]; 104% in assay [3]; 88.3% in assay [4]; 90.9% in assay [5]; 75.1% in assay [6]. The growth is 78.6% in assay [7], 89.2% in [8] and 91.2% in assay [9].
Consider `COc1ccc(C/C(C)=C(/c2ccc(OCCN(C)C)cc2)c2ccc(OC(=O)NCc3ccccc3)cc2)cc1`, for which the growth was 83.1% in assay [1]; 97.7% in assay [2]; 80.8% in assay [3]; 83.3% in assay [4]; 22.9% in assay [5]; 38.2% in assay [6]. Moreover, the growth was 50.4% in assay [7], 55% in assay [10], 61.1% in assay [8] and 20.4% in [9].
In the case of `Nc1nc(N)c(-c2ccc(Cl)c(Cl)c2)c(CBr)n1`, the growth was 78.3% in assay [1]; 93.3% in assay [2]; 78.4% in assay [3]; 102% in [4]; 25.7% in assay [5]; 99% in [6]. The growth in assay [7] is 9.79% (active); in assay [8], 52%; in [9] it was 76.6%.
Consider `O=C(CSc1oc(-c2ccccc2)nc1S(=O)(=O)c1ccccc1)Nc1ccc(F)cc1`, for which the growth is 78.6% in [1]; 87% in [2]; 76.9% in [3]; 86.1% in [4]; 93.5% in [5]; 2.48% (active) in [6]. For the same compound, the growth in assay [7] is 72.2%; in assay [8], 59.1%; in assay [9] it was 101%.
For `CSc1oc(C)nc1[P+](c1ccccc1)(c1ccccc1)c1ccccc1`, the growth in [1] was 30%; in assay [2] it was 67.6%; in assay [3], 99%; in [4], 87.6%; in assay [5], 37.3%; in assay [6], 59.9%. The values for the growth in assay [7], in assay [8] and in [9] were 56.5%, 89.3% and 7.5% (active), respectively.
On to `O=C1c2ccc3c4c5ccc(c24)C(=O)N1CCCOCCCCOCCCNCc1ccc(cc1)CNCCCOCCCCOCCCN(C3=O)C5=O`, for which the growth in assay [1] was -52.3% (active); in assay [2] it was 72.8%; in assay [3] it was 0.552% (active); in assay [4], 33.6%; in [5], 3.03% (active); in [6], 45.8%. Also, the growth is -39.2% (active) in assay [7], -6.67% (active) in assay [8] and -71% (active) in [9].
For `Nc1ncnc2c1C(c1ccccc1)c1ccc3ccccc3c1O2` (stereo unspecified), the growth in assay [1] is 77.5%; in assay [2] it was 77.6%; in assay [3] it was 88%; in assay [4], 68.5%; in assay [5], 103%; in [6], 45.1%. Further, the growth in assay [7] is 53.8%; in assay [10], 86%; in assay [8], 89.7%; in assay [9], 92.8%.
Regarding `CCCCCC(/C=N\NC(=S)N/N=C/C(=C/c1ccccc1)CCCCC)=C\c1ccccc1`, the growth in [1] is 70.6%; in assay [2], 89.8%; in assay [3] it was 61.3%; in assay [4], 72.7%; in [5] it was 57.8%; in assay [6], 15.8%. For the same compound, the growth in [7] was 40.4%; in assay [8], 79.9%; in assay [9], 97.2%.
`CCCOC(=O)Nc1nc2ccc(SCC(C)C)cc2s1`: the growth in [1] was 46.4%; in assay [2], 52.4%; in assay [3] it was 44.1%; in assay [4], 40.7%; in assay [5], 29.1%; in assay [6], 48.4%. The growth was 24.1% in assay [7], 34.3% in assay [10], 40.4% in [8] and 11.6% in assay [9].
For the compound `CCOC(=O)c1cc2c(n1C)-c1nc(NC(C)=O)sc1CCC2`, the growth in [1] is 76.1%; in assay [2], 69.1%; in assay [3], 76.2%; in assay [4], 74.6%; in assay [5], 95.5%; in assay [6] it was 48.4%. The growth in [7] is 60.9%; in assay [10], 64.8%; in assay [8], 84.6%; in assay [9], 96.4%.
With `CC1OC(n2c3ccccc3c3c4c(c5c6ccccc6[nH]c5c32)C(=O)N(CCN2CCCC2)C4=O)CC(O)C1O` (stereo unspecified), the growth in assay [1] is 41%; in assay [2] it was 43.1%; in [3], 58.2%; in assay [4], 35.2%; in [5], -61.3% (active); in [6], 86.6%. The growth in assay [7] is 24.5%; in assay [8], 18%; in assay [9] it was 24.8%.
Regarding `CC1(C)CC(=O)C2=C(C1)N(c1ccc(OC(F)(F)F)cc1)C(N)=C(C#N)C2c1ccc(Br)cc1F` (stereo unspecified), the growth in assay [1] was 75.8%; in assay [2] it was 33.1%; in assay [3], 59.1%; in assay [4], 6.8% (active); in assay [5] it was 25.3%; in assay [6] it was 39.8%. Further, the growth in [7] is 88.6%; in assay [10] it was 44.1%; in assay [8], 35.7%; in assay [9], 93.8%.
`S=c1sc2c(Cl)nc(-c3cccnc3)nc2n1-c1ccccc1`: the growth is 17.5% in [1]; 85.2% in [2]; 61% in assay [3]; 27.8% in [4]; 57.4% in assay [5]; 25.3% in [6]. The growth in assay [7] was -65.8% (active); in assay [8], 35.4%; in [9], 80%.
Take `CN(C)CCNC(=O)c1ccc(-c2nc3ccc4[nH]ncc4c3c3c2C2CCC3C2)cc1` (stereo unspecified): the growth is 32.2% in assay [1]; 49.3% in [2]; 58.8% in assay [3]; 46.6% in [4]; 11.8% in assay [5]; 101% in [6]. The growth is -28.8% (active) in assay [7], 14.2% in assay [10], 28.3% in [8] and 18.6% in assay [9].
On to `Cc1c(O)cc(-c2cnc(Nc3ccccc3)s2)c(O)c1C`, for which the growth in assay [1] was 87.1%; in assay [2], 98.6%; in assay [3], 96.6%; in [4], 97.4%; in assay [5] it was 99.3%; in [6] it was -64.4% (active). In addition, the values for the growth in [7], in assay [8] and in [9] were 83.4%, 107% and 107%, respectively.
For the compound `c1csc(-c2ccc(CNc3c4ccccc4nc4ccccc34)cc2)c1`, the growth in assay [1] was 38.2%; in assay [2] it was 69%; in [3], 50.6%; in assay [4], 54.6%; in [5], 12.9%; in assay [6], -2.1% (active). The growth in assay [7] was 28.9%; in assay [8], 30.1%; in [9], 5.13% (active).
Take `COc1ccc(C(=O)/C=C/c2c(C(F)(F)F)nc3ccccn23)cc1OC`: the growth in assay [1] was 0.445% (active); in assay [2] it was 79.4%; in assay [3], 24%; in assay [4], 11.1%; in assay [5], -33.6% (active); in assay [6], 5.04% (active). Further, the figures for the growth in assay [7], in assay [8] and in [9] were 10.8%, 10.3% and -1.6% (active), respectively.
In the case of `NC(=O)CSc1oc(-c2ccccc2)nc1S(=O)(=O)c1ccc(Br)cc1`, the growth was 79.8% in [1]; 54.7% in assay [2]; 89.8% in [3]; 73.9% in [4]; 5.26% (active) in assay [6]; 70.1% in [7]. The growth was 74.5% in assay [10], 25.9% in assay [8] and 107% in assay [9].
For `COc1ccc(/C=C(\C#N)n2nnc3ccc(Cl)cc32)cc1`, the growth in [1] is 71%; in [2], 105%; in assay [3] it was 80.8%; in assay [4] it was 111%; in assay [6], 74.2%; in assay [7] it was 17.8%. The growth in assay [10] is 58.9%; in [8] it was 39.8%; in assay [9] it was 83.1%.
On to `O=C(N/N=C/c1ccc(Cl)cc1)c1[nH]c2ccc(Cl)cc2c1-c1ccccc1`, for which the growth in [1] was 42.1%; in assay [2], 10.9%; in assay [3], 37.6%; in assay [4] it was 23.9%; in [6], -7.26% (active); in assay [7], -32% (active). The figures for the growth in [10], in [8] and in [9] were 42.9%, 22.1% and -72.4% (active), respectively.
`O=S(=O)(NCCCNc1nccc(-c2c(-c3ccc(F)c(O)c3)nc3sccn23)n1)c1ccccc1`: the growth in [1] is 58.3%; in [2], 97.7%; in assay [3], 87.7%; in [4] it was 89.1%; in assay [6], 55.4%; in [7], 52.1%. Further, the growth is 63.8% in assay [10], 87.2% in assay [8] and 30.4% in assay [9].

Values taken from PubChem BioAssay (NCI).
